Test results taken from the supplement of paper PMC6555819.

Columns and labels:
Assay in all cases: PBM binding z-score (relative to random genomic background probes); higher = stronger binding; sequences stand for … in GC…GCGATTGACAGCGTAGAATGAAGG
[1] = test system: FXR:RXRa (NR concentration 270 nM, RXRa partner concentration 90 nM)
Procedure, shortened: (§1)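 Binding z-scores take random background probes as their reference. They come from custom Agilent 4×180K protein-binding microarrays incubated 1 h with ligand-free nuclear receptor dimers, with antibodies against each partner (one per run) detecting binding. Scanned fluorescence was regression-normalized.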

[2] = test system: LXRa:RXRa (NR concentration 270 nM, RXRa partner concentration 90 nM)
Procedure, shortened: as §1

[3] = test system: LXRa homodimer (NR concentration 270 nM)
Procedure, shortened: as §1

[4] = test system: LXRb:RXRa (NR concentration 270 nM, RXRa partner concentration 90 nM)
Procedure, shortened: as §1

[5] = test system: LXRb homodimer (NR concentration 270 nM)
Procedure, shortened: as §1

[6] = test system: PPARa:RXRa (NR concentration 270 nM, RXRa partner concentration 90 nM)
Procedure, shortened: as §1

[7] = test system: PPARg:RXRa (NR concentration 180 nM, RXRa partner concentration 90 nM)
Procedure, shortened: as §1

[8] = test system: PPARg:RXRa 270nM:90nM, anti-RXR (NR concentration 270 nM, RXRa partner concentration 90 nM)
Procedure, shortened: as §1

[9] = test system: PPARg:RXRa 30nM:10nM, anti-RXR (NR concentration 30 nM, RXRa partner concentration 10 nM)
Procedure, shortened: as §1

[10] = test system: PPARg:RXRa 90nM:30nM, anti-RXR (NR concentration 90 nM, RXRa partner concentration 30 nM)
Procedure, shortened: as §1

[11] = test system: PPARg:RXRa DBDmut IVT, anti-RXR (DBD mutation: RXRa K156A/R161A, NR concentration 270 nM, RXRa partner concentration 90 nM)
Procedure, shortened: as §1

[12] = test system: PPARg:RXRa IVT, anti-PPARg (NR concentration 270 nM, RXRa partner concentration 90 nM)
Procedure, shortened: as §1

[13] = test system: PPARg DBDmut:RXRa IVT, anti-PPARg (DBD mutation: PPARg1 K132A/R137A, NR concentration 270 nM, RXRa partner concentration 90 nM)
Procedure, shortened: as §1

[14] = test system: PPARg DBDmut IVT, anti-PPARg (DBD mutation: PPARg1 K132A/R137A, NR concentration 270 nM)
Procedure, shortened: as §1

[15] = test system: PPARg homodimer (NR concentration 180 nM)
Procedure, shortened: as §1

[16] = test system: PXR:RXRa (NR concentration 270 nM, RXRa partner concentration 90 nM)
Procedure, shortened: as §1

[17] = test system: PXR homodimer (NR concentration 270 nM)
Procedure, shortened: as §1

[18] = test system: RARa:RXR (NR concentration 270 nM, RXRa partner concentration 90 nM)
Procedure, shortened: as §1

[19] = test system: RARa homodimer (NR concentration 270 nM)
Procedure, shortened: as §1

[20] = test system: RARb:RXRa (NR concentration 270 nM, RXRa partner concentration 90 nM)
Procedure, shortened: as §1

Sequence	PBM binding z-score [1]	PBM binding z-score [2]	PBM binding z-score [3]	PBM binding z-score [4]	PBM binding z-score [5]	PBM binding z-score [6]	PBM binding z-score [7]	PBM binding z-score [8]	PBM binding z-score [9]	PBM binding z-score [10]	PBM binding z-score [11]	PBM binding z-score [12]	PBM binding z-score [13]	PBM binding z-score [14]	PBM binding z-score [15]	PBM binding z-score [16]	PBM binding z-score [17]	PBM binding z-score [18]	PBM binding z-score [19]	PBM binding z-score [20]
CGTCCAATGTCAATGCTAGGTCAGTGAAAGCATT	0.511	0.781	0.797	0.644	-0.123	1.01	-0.028	0.117	-0.386	0.0802	0.333	0.858	-0.586	-0.143	0.93	0.655	-0.0465	1.27	-0.0899	2.17
ATCTCTTGGTAAGACTCAGTTCAGTGAAGAACGC	0.584	0.976	0.839	0.676	1.08	0.0896	-0.159	0.141	0.448	0.216	0.682	0.216	1.42	1.19	1.11	1.12	2.04	0.274	1.84	0.518
ATCGAAGGGTCGTGAGGTGAGTATACAGAAAGGC	2.2	1.7	-0.107	1.58	0.162	3.34	1.74	1.77	0.78	1.23	-0.293	1.48	0.829	0.999	1.33	2	0.191	2.84	0.629	2.61
TTACCAAGGTGAAGCTCGTTGATCCCTCTGTAGA	0.0851	-0.0821	-1.1	-0.274	-1.24	1.09	-0.0345	0.378	0.125	0.429	1.63	2.34	-0.257	-0.63	-0.515	-0.27	-0.88	0.172	-0.72	1.29
CCTAGGAGGCCAATCTGGGTCACTCAAGGCTTGA	1.29	2.42	-0.439	1.35	-1.2	3.35	2.59	2.49	0.067	1.85	4.15	5.21	-0.00134	-1.3	0.591	1.97	-0.291	1.64	-0.236	1.94
GCTCGGAGGACTAGGTCAGAGCTTTGTCCGTAGA	-0.693	-0.505	-1.09	-0.622	-1.5	0.919	0.339	1.04	-1.04	0.269	2.42	2.73	-1.06	-1.65	-0.329	-0.496	-0.984	-0.285	-1.53	1.27
AGAATGAGGTTATACGTAGATGAGGGAAGAAAGT	2.17	1.97	0.0433	1.72	0.276	3.19	2.17	2.49	1.05	1.88	3.97	2.32	1.45	0.893	1.18	1.18	0.759	1.96	0.66	1.57
TAGAGTAGGTTACCAATGGGGCATTCAGCTTTCT	0.195	1.62	0.13	1.22	1.02	1.68	1.3	1.96	1.16	1.72	4.68	4.33	0.638	0.725	1.06	0.312	0.223	0.669	1.18	1.33
TAGCCTAGGTTATTGGGCCAGTATAGTACGCATC	-0.0933	0.0825	-0.331	0.173	-0.786	1.61	1.5	1.51	-0.136	0.762	2.14	2.87	-0.637	0.0704	-0.257	0.000197	-0.646	0.299	-1.1	0.689
CAAACTAGGTCACAGAGGTCAAAGTACGTGCGTA	7.52	6.76	7.47	6.46	2.46	6.64	10.3	8.39	6.94	8.5	8.25	9.23	3.28	3.36	6.01	7.09	11.9	7.54	2.98	5.38
TCGAGCAGGTTAGGGGCATTCAGAATGGCGTCGA	0.0413	0.102	-0.285	0.523	-0.591	0.89	-0.117	0.183	0.0683	0.228	0.212	-0.145	-1.03	-1.48	0.0489	0.241	-0.0165	0.385	-0.605	1.11
TCATATACGTAAAAGGTGAAAGTCGGTGTGGTAA	1.58	1.77	0.215	1.7	0.467	2.81	1.68	3.88	4.6	4.19	2.65	1.71	2.06	2.25	1.84	1.35	0.642	1.89	1.88	1.9
TTAACAAGGTGAAGGTCGTTGATCCCTCTGTAGA	2.23	1.78	-0.258	1.35	-0.562	2.91	2.42	3.09	1.5	2.65	2.79	3.4	0.419	0.266	0.4	1.35	0.014	1.82	-0.625	2.03
CCAGACAGGTGATAGGTAACTCAGTCTGGTACGC	-0.225	-0.0796	-0.151	-0.0572	-0.589	0.765	1.82	2.56	0.858	1.92	0.575	0.559	-0.871	0.0703	0.624	-0.293	-0.225	0.152	0.246	0.0928
TCTTGTAGATCAATAGATGTTAAGAAAGTGCGCT	0.0811	0.309	0.0852	0.0203	-0.00365	-0.0219	0.251	1.64	3.17	2.42	1.57	0.386	0.918	1.19	-0.501	0.533	0.037	0.616	0.125	-0.26
ACTCGGAGGACAAAGGTCCGAGCTACGCCAGTGA	-0.0908	0.0119	-0.328	-0.654	-0.577	0.672	1.66	2.29	0.616	2.38	0.177	0.313	-0.996	-0.635	-0.36	-0.365	-0.238	-0.334	-0.387	1.29
CGTCCAAGGTCAGCAGGTCAGTGAGAGCGACGTG	5.85	4.1	0.541	2.94	-0.239	4.74	4.1	4.36	1.29	2.94	2.88	3.81	-0.522	-0.683	3.25	3.75	0.915	4.78	1.19	5.39
CCTCAAAGTTCAAGGTAACGTAACAGAAAGCAGC	5.83	5.87	3.49	3.83	1.95	4.85	2.87	3.67	0.99	2.22	0.797	0.928	0.66	0.159	3.58	4.18	2.53	3.49	2.16	5.26
CCTCGGAGGACAGCAGGAGGTCAGAGCTGCCAGA	0.706	1.02	0.292	0.728	-0.764	1.48	-0.245	-0.0312	-1.08	-0.248	-0.448	-0.212	-1.03	-2.54	1.7	1.55	0.245	1.79	0.518	2.62
CAGCCTAGGTCAGGGCCAGTATCGGAGGAACGTT	1.55	0.907	-0.258	0.354	-1.03	1.91	0.418	0.759	-0.713	0.129	1.72	1.55	-1.42	-1.35	0.632	0.107	-1.08	0.761	-0.159	3.54
AGCTCTAGGTAACCAAGTTCAGTGAATGCCGAAC	-0.0702	0.208	0.46	0.265	-0.228	0.481	0.22	0.513	-0.0768	-0.252	3.96	2.07	-0.276	-0.0149	0.421	1.53	1.74	0.198	-0.119	0.793
GCTGCTAGGTCAACTAATGGTCAGCTAAAGCTCG	3.23	2.87	0.268	2.02	0.0624	3.29	2.45	3.11	0.435	2.19	4.24	3.84	-0.334	-0.784	1.66	1.37	-0.568	2.35	-0.116	4.03
AGCGAAAGGTCGACGAGGTGAGTATACACCGTTT	4.18	2.97	-0.376	2.37	-0.286	4.3	3.21	3.62	0.842	2.31	0.519	1.89	0.248	0.154	1.07	2.86	0.276	3.47	-0.0264	3.84
GATACAGGGTCAGCTAGAGGCCGGAGTATGGAAA	4.48	2.56	-0.44	2.17	-0.594	4.57	3.61	3.41	0.716	2.13	1.03	2.37	-0.293	0.124	1.78	2.59	-0.0586	3.41	0.211	4.12
CGAGCTAGGTCAGAACAGGACAGTGAAGGATGAT	1.62	0.749	-0.308	-0.00924	-0.647	1.11	1.11	0.596	-0.277	0.0129	1.93	1.04	-1.14	-1.15	0.363	0.798	-0.245	0.682	-0.341	2.89
CGTCCAAGGTCATAGGAGGTCAGGGAAGACAGAT	7.91	7.63	5.15	6.25	0.687	6.17	6.03	5.99	2.83	4.83	3.02	4.92	1.73	1.82	5.03	6.9	3.35	6.79	2.46	5.31
CCTAGTTTGTCAGGAGGTCACACACCGGATATGA	3.37	3.76	3	3.64	1.48	4.17	2.45	3.15	1.26	2.39	1.14	2.9	1.37	1.6	4.45	4.63	1.7	5.02	2.79	3.46
CTACCAAGGTGAACAAGGTCGGTGATTACTATTC	0.778	0.251	-0.361	0.578	-0.54	1.69	0.819	0.753	-0.269	0.288	1.91	2.78	0.327	-0.584	0.38	0.812	0.00939	1.11	0.0895	1.97
GCTGCTAGGTCAACTGATGGACAGCTAAAGCTCG	3.98	2.38	-0.308	1.66	0.0379	3.46	2.8	2.99	0.269	1.92	4.96	4.05	-0.737	-0.4	0.547	1.05	-0.677	1.9	-0.785	4.12
